Our source for the binding signal values is PMC5700166.

Positions count from the first letter of the chain named.

What all share (test): protein-binding microarray (PBM); PBM: ~300 nM protein, 6 mM HEPES pH 7.8, 80 mM KCl, 0.5 mM EDTA, 0.5 mM EGTA, 6% glycerol, 35 ng/ul poly-dIdC, 1% milk, 1 h, room temperature; Ap Aiptasia and Nv Nematostella (sea anemones) / Co Capsaspora / Aq Amphimedon (sponge) / Dm Drosophila / Hu human; RHD is the Rel homology domain; high values mean tight binding
Common to all, as to settings: dsDNA, one strand shown

For one test, the target named is T1, GST-Ap-NF-kB RHD (Exaiptasia pallida (Aiptasia), UniProt A0A913YAJ5 2-422).
T1 sequence: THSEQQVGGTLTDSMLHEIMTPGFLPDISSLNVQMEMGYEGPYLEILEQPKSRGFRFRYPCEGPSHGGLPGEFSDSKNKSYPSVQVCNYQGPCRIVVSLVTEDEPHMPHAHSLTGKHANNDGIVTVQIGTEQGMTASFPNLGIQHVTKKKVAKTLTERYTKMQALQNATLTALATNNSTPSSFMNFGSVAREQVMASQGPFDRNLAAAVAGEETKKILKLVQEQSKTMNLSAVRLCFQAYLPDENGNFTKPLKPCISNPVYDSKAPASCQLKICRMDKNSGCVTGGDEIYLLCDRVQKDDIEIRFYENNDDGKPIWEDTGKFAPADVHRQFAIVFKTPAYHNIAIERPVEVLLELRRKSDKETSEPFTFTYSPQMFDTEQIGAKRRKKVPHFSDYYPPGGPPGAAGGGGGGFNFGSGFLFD

The target in test [1] is T2, GST-Nv-NF-kB (Cys allele) (Nematostella vectensis, UniProt E5G601 2-411).
T2 sequence: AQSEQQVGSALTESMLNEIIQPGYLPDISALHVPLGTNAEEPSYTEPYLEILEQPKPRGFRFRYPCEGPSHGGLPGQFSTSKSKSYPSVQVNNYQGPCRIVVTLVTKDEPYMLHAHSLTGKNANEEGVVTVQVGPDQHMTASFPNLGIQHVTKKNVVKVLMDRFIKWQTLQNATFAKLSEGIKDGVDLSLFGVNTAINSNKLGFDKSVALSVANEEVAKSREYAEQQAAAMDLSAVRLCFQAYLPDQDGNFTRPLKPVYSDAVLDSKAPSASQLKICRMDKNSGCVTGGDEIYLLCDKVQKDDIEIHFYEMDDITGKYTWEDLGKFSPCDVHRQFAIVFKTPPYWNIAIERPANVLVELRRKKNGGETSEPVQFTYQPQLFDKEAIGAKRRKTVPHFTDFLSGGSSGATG

Test [2] addresses T3, GST-Nv-NF-kB (Ser allele) (Nematostella vectensis, UniProt A7UNT2 2-411).
T3 sequence: T2 sequence with Q21R, C66S, S207N, E215Q, V217A, E225K, A268E, D399E

In the next test the target is T4, GST-Co-NF-kB (Capsaspora owczarzaki, UniProt F1ARL5 200-546).
T4 sequence: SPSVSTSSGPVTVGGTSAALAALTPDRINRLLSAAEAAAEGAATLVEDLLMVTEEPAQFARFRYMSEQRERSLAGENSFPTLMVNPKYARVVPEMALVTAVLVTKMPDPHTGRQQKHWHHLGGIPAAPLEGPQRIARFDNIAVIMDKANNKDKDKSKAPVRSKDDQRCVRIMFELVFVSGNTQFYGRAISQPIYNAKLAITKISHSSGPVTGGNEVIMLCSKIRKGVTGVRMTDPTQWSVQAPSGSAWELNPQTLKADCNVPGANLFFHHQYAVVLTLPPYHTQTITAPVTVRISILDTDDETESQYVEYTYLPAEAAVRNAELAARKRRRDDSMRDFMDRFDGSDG

The next test deals with T5, GST-Dm-Relish (Drosophila melanogaster, UniProt Q94527 99-473).
T5 sequence: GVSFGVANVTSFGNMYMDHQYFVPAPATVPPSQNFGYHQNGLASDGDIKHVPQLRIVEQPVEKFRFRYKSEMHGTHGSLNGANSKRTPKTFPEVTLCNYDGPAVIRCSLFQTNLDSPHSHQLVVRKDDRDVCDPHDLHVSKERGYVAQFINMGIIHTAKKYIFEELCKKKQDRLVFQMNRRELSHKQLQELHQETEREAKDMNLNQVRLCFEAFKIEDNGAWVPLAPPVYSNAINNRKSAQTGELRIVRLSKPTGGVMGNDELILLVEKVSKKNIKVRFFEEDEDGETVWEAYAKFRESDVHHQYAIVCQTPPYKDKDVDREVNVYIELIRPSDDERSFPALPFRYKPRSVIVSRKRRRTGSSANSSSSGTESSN

The target of the next test is T6, GST-Aq-NF-kB (Amphimedon queenslandica, UniProt A9Y5G7 2-389).
T6 sequence: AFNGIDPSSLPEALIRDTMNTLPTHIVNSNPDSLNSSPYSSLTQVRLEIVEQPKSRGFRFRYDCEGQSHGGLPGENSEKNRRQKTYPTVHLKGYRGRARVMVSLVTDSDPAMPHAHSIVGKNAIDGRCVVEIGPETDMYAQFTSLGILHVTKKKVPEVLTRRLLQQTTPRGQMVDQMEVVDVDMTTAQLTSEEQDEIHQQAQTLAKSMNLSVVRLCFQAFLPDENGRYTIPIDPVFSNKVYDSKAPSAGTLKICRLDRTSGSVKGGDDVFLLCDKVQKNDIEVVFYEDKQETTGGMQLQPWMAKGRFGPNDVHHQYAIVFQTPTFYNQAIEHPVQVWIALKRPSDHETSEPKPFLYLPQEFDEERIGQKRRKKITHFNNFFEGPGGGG

The target in the next test is GST-Hu-p50 (Homo sapiens, UniProt P19838 7-356).
Chain of GST-Hu-p50 (P19838 7-356): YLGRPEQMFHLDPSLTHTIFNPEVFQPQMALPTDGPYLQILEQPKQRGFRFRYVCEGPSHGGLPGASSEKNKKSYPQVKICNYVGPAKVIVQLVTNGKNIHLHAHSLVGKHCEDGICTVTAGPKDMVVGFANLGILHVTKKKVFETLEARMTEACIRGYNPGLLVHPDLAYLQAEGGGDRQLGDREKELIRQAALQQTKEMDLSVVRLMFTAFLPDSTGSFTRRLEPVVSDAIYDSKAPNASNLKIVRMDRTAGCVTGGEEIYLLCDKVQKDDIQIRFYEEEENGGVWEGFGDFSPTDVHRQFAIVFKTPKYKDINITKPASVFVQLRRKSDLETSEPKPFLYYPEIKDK

Take “CCGATTAACATCAAACTTCCCCATGATGTTAATCGGGTCTTGATTCGCTTGACGCTGCTG”: the binding signal with GST-Ap-NF-kB RHD came out at 6.34 z-score; in test [1], 7.12 z-score; in test [2], 7.9 z-score; with GST-Co-NF-kB, 7.04 z-score; with GST-Dm-Relish, 5.5 z-score; with GST-Aq-NF-kB it was 6.28 z-score. For the same sequence, in the test with GST-Hu-p50, the binding signal was determined as 5.87 z-score.
Turning to “CCGATTAACATCAAAACACTCCCTGATGTTAATCGGGTCTTGATTCGCTTGACGCTGCTG”, the binding signal with GST-Ap-NF-kB RHD was found to be 2.25 z-score; in test [1], 3.3 z-score; in test [2] it was 2.69 z-score; with GST-Co-NF-kB it was 2.06 z-score; with GST-Dm-Relish, 1.28 z-score; with GST-Aq-NF-kB, 4.45 z-score. Besides, in the test with GST-Hu-p50, the binding signal is 2.59 z-score.
Regarding “CCGATTAACATCAAAATTCCCTTTGATGTTAATCGGGTCTTGATTCGCTTGACGCTGCTG”, the binding signal came out at 5.04 z-score with GST-Ap-NF-kB RHD; 8.11 z-score in test [1]; 8.05 z-score in test [2]; 2.62 z-score in the test with GST-Co-NF-kB; 5.83 z-score with GST-Dm-Relish; 7.05 z-score in the test with GST-Aq-NF-kB. Further, in the test with GST-Hu-p50, the binding signal came to 6.07 z-score.
Consider “CCGATTAACATCAAATTTTCCCCTGATGTTAATCGGGTCTTGATTCGCTTGACGCTGCTG”, for which the binding signal in the test with GST-Ap-NF-kB RHD was determined as 7.95 z-score; in test [1] it was 9.83 z-score; in test [2], 12.2 z-score; in the test with GST-Co-NF-kB it was 11.6 z-score; with GST-Dm-Relish, 5.18 z-score; in the test with GST-Aq-NF-kB, 7.36 z-score. The same sequence gave a binding signal with GST-Hu-p50 of 6.86 z-score.
Take “CCGATTAACATCACAATATCCCCTGATGTTAATCGGGTCTTGATTCGCTTGACGCTGCTG”: the binding signal with GST-Ap-NF-kB RHD was determined as 7.16 z-score; in test [1], 6.58 z-score; in test [2], 7.91 z-score; with GST-Co-NF-kB it was 4.15 z-score; with GST-Dm-Relish, 5.03 z-score; in the test with GST-Aq-NF-kB, 4.96 z-score. In addition, the binding signal in the test with GST-Hu-p50 was found to be 4.67 z-score.
For “CCGATTAACATCACTATATTCCCTGATGTTAATCGGGTCTTGATTCGCTTGACGCTGCTG”, the binding signal was determined as 3.08 z-score with GST-Ap-NF-kB RHD; 3.16 z-score in test [1]; 3.56 z-score in test [2]; 3.19 z-score with GST-Co-NF-kB; 1.62 z-score with GST-Dm-Relish; 2.6 z-score in the test with GST-Aq-NF-kB. Moreover, the binding signal in the test with GST-Hu-p50 is 1.77 z-score.
For the sequence “CCGATTAACATCAAGTTTTTCCCTGATGTTAATCGGGTCTTGATTCGCTTGACGCTGCTG”, the binding signal worked out at 4.35 z-score with GST-Ap-NF-kB RHD; 5.43 z-score in test [1]; 7.41 z-score in test [2]; 5.3 z-score with GST-Co-NF-kB; 5.12 z-score in the test with GST-Dm-Relish; 5.1 z-score in the test with GST-Aq-NF-kB. This sequence also returned a binding signal with GST-Hu-p50 of 4.44 z-score.
In the case of “CCGATTAACATCAGGAGCTCCCCTGATGTTAATCGGGTCTTGATTCGCTTGACGCTGCTG”, the binding signal amounted to 4.8 z-score with GST-Ap-NF-kB RHD; 2.61 z-score in test [1]; 1.84 z-score in test [2]; 2.71 z-score with GST-Co-NF-kB; 1.84 z-score with GST-Dm-Relish; 4.7 z-score in the test with GST-Aq-NF-kB. The binding signal in the test with GST-Hu-p50 was 2.1 z-score.
Turning to “CCGATTAACATCACGTTTTCCCCTGATGTTAATCGGGTCTTGATTCGCTTGACGCTGCTG”, the binding signal in the test with GST-Ap-NF-kB RHD worked out at 7.13 z-score; in test [1] it was 7.87 z-score; in test [2] it was 10.1 z-score; with GST-Co-NF-kB, 8.47 z-score; with GST-Dm-Relish it was 4.49 z-score; with GST-Aq-NF-kB, 5.5 z-score. Besides, the binding signal with GST-Hu-p50 is 5.96 z-score.
Consider “CCGATTAACATCACGGTATTCCCTGATGTTAATCGGGTCTTGATTCGCTTGACGCTGCTG”, for which the binding signal with GST-Ap-NF-kB RHD came to 4.35 z-score; in test [1], 3.63 z-score; in test [2], 3.91 z-score; with GST-Co-NF-kB it was 3.34 z-score; in the test with GST-Dm-Relish it was 6.53 z-score; with GST-Aq-NF-kB, 6 z-score. Also, the binding signal with GST-Hu-p50 is 1.52 z-score.
For the sequence “CCGATTAACATCAGGAAATTCCCTGATGTTAATCGGGTCTTGATTCGCTTGACGCTGCTG”, the binding signal in the test with GST-Ap-NF-kB RHD was determined as 6.31 z-score; in test [1], 9.9 z-score; in test [2] it was 8.03 z-score; with GST-Co-NF-kB it was 4.13 z-score; in the test with GST-Dm-Relish, 6.79 z-score; in the test with GST-Aq-NF-kB, 9.8 z-score. In the test with GST-Hu-p50, this sequence had a binding signal of 6.16 z-score.
